Results filed as inconclusive are left out. Active and inactive are the calls of the source. Unless noted, calls come from the whole dose curve; as a rule, active = well fitted curve in the direction sought with a large enough effect; inconclusive = small, poorly fitted or top-dose-only effect, or another doubt; inactive = no such curve, though single readings can be large; an effect the other way counts as inactive or inconclusive.
Columns and labels:
[1] = biological target: Catechol O-methyltransferase (Homo sapiens) (UniProt P21964); experiment: Confirmatory Screen for Target Class Profiling of Small Molecule Inhibitors of Methyltransferases (AID 1745852; calls by dose curve; for activity change, negative = inhibition: % is set by controls: 0 for no effect and ±100 for the full control effect); conditions: MTase-Glo luminescence, SAH detection, recombinant enzyme; measured here: COMT max response; stronger effect = lower value
Catechol O-methyltransferase (Homo sapiens), sequence (P21964 whole entry, looked up): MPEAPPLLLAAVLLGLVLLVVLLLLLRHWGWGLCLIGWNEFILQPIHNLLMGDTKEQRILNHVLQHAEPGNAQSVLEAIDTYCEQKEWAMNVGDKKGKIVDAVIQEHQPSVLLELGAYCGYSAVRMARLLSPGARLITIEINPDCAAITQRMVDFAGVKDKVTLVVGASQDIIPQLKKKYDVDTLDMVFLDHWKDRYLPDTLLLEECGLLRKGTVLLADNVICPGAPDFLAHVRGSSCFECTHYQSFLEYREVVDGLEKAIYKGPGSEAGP

[2] = biological target: Guanidinoacetate N-methyltransferase (Homo sapiens) (UniProt Q14353); experiment: as above; conditions: activity change, negative = inhibition: at 57.3 µM (top of the series) unless noted
[3] = biological target: Nicotinamide N-methyltransferase (Homo sapiens) (UniProt P40261); experiment: as above; conditions: MTase-Glo luminescence, SAH detection, recombinant enzyme; measured here: NNMT max response; stronger effect = lower value
Nicotinamide N-methyltransferase (Homo sapiens), sequence (P40261 whole entry, looked up): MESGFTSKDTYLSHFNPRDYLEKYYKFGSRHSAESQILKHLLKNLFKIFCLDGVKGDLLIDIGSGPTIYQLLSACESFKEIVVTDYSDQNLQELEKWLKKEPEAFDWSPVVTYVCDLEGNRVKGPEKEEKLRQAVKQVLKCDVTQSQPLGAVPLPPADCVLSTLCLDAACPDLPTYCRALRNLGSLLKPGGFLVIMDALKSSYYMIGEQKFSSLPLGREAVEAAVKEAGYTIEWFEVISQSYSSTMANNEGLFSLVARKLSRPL

[4] = biological target: Phenylethanolamine N-methyltransferase (Homo sapiens) (UniProt P11086); experiment: as above; conditions: MTase-Glo luminescence, SAH detection, recombinant enzyme; measured here: PNMT max response; stronger effect = lower value
Phenylethanolamine N-methyltransferase (Homo sapiens), sequence (P11086 whole entry, looked up): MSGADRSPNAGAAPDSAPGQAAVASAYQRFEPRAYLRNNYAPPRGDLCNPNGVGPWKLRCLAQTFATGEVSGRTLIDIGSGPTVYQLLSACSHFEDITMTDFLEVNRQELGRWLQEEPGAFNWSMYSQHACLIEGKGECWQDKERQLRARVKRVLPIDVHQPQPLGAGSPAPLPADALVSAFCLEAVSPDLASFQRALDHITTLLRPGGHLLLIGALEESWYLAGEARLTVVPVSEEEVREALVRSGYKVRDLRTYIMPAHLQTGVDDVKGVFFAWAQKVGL

[5] = Counterscreen for APE1 Inhibitors: Fluorescent Dye Displacement Validation Assay (AID 1707);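 note: plate controls were ThO with dsDNA and no compound for no effect and ThO without dsDNA for full effect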
Procedure, shortened: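 Thiazole Orange displacement from dsDNA: 250 nM ThO with 50 nM TAMRA-labelled abasic-site (tetrahydrofuran) duplex in 50 mM Tris-HCl pH7.5, 50mM NaCl, 2 mM MgCl2, 0.01% Tween-20. Loss of endpoint fluorescence (ex 480 nm, em 540 nm) flags DNA binders.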

[6] = biological target: Endonuclease 4 (Escherichia coli (strain K12)) (UniProt P0A6C1); experiment: Counterscreen for APE1 Inhibitors: qHTS Validation Assay for Inhibitors of Endonuclease IV (AID 1708); note: % is set by controls: 0 for no effect and ±100 for the full control effect
Procedure, shortened: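 E. coli EndoIV at 2 nM final, preincubated 15 min at room temperature with compound, then 50 nM TAMRA/BHQ-2 THF abasic-site duplex added. Buffer: 50 mM Tris-HCl pH 7.5, 50 mM NaCl, 2 mM MgCl2, 1 mM DTT, 0.01% Tween-20. Kinetic fluorescence increase, third minus first read.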

[7] = qHTS for differential inhibitors of proliferation of Plasmodium falciparum line GB4 (AID 1816); conditions: Potency: Plasmodium falciparum GB4 proliferation inhibition;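 note: potency is the fitted concentration of half-maximal effect; parasite growth measured after 72 h incubation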
[8] = qHTS for differential inhibitors of proliferation of Plasmodium falciparum line 3D7 (AID 1876); note: potency is the fitted concentration of half-maximal effect
[9] = qHTS for differential inhibitors of proliferation of Plasmodium falciparum line Dd2 (AID 1882); conditions: Potency: Plasmodium falciparum Dd2 proliferation inhibition;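 note: plate controls were DMSO vehicle for no effect and 0.29 µM artemisinin for full effect; nearly all actives have a fitted effect of over 65% in size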
Procedure, shortened: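 Dd2-infected erythrocytes (0.3% parasitemia, 2.5% hematocrit final) incubated with compound 72 h at 37 C, 5% CO2; lysed with saponin/Triton buffer containing SYBR Green I, incubated overnight in the dark, then read by fluorescence (485/535 nm). Normalized to 0.29 uM artemisinin and DMSO.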

[10] = biological target: Ferritin light chain (Equus caballus) (UniProt P02791); experiment: qHTS Validation Assay for Identification of Novel General Anesthetics (AID 2323); note: % is set by controls: 0 for no effect and ±100 for the full control effect
Ferritin light chain (Equus caballus), sequence (P02791 2-175 limits assumed): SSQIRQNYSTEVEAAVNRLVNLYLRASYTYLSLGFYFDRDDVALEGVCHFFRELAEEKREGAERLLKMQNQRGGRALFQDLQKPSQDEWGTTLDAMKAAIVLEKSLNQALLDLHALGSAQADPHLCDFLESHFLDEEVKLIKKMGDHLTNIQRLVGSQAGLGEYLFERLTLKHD
Procedure, shortened: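 Competitive displacement of the profluorescent anesthetic 1-AMA (50% saturated, PBS) from 10 uM apoferritin, 10 min, room temperature. Activity is normalized 380/535 nm fluorescence; concentration-response fitted with a four-parameter Hill equation.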

[11] = biological target: ATP-dependent DNA helicase Q1 (Homo sapiens) (UniProt P46063); experiment: qHTS Validation Assay for Inhibitors of RecQ-Like Dna Helicase 1 (RECQ1) (AID 2353);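 note: plate controls were DMSO vehicle for no effect and enzyme-free control for full effect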
ATP-dependent DNA helicase Q1 (Homo sapiens), sequence (P46063 whole entry, looked up): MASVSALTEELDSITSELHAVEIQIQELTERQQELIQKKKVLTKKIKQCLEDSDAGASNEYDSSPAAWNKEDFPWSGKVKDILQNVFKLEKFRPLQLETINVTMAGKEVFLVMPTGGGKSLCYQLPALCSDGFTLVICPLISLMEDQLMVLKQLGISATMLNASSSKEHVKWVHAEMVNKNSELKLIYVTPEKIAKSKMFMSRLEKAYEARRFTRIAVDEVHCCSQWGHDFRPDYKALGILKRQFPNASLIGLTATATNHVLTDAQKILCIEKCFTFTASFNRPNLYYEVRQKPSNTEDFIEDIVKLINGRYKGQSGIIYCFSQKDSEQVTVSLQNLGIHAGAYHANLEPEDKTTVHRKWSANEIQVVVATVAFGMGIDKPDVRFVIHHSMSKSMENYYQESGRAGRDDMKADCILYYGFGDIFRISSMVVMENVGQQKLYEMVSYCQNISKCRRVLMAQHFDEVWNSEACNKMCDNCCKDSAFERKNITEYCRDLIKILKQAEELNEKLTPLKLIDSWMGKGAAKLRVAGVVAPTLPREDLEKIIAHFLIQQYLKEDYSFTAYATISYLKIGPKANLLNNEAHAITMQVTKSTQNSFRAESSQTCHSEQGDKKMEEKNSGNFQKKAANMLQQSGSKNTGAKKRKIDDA
Procedure, shortened: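 50 nM RECQ1T1 preincubated 15 min with compound in Tris pH 8.0 buffer with MgCl2, DTT, Tween-20 and 2.5 ug/ml poly(dI-dC); started with 200 nM TAMRA/BHQ-2 forked duplex and 2 mM ATP. Unwinding read as fluorescence (525/598 nm), two reads 2 h apart.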

[12] = Quantitative high throughput screen for delayed death inhibitors of the malarial parasite plastid, 96 hour incubation (AID 488745); note: potency is the fitted concentration of half-maximal effect; nearly all actives have a fitted effect of over 70% in size
Procedure, shortened: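 Luciferase-expressing P. falciparum in erythrocytes (2% hematocrit, 0.1% parasitemia) incubated with compound for 96 h at 37 C, 5% CO2, in RPMI 1640 with 0.5% Albumax. Growth inhibition read as decreased luminescence.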

[13] = biological target: Transient receptor potential cation channel subfamily V member 1 (Homo sapiens) (UniProt Q8NER1); experiment: HTS Assay for Compounds that Act as Enhancers of the Vanilloid Receptor 1 (AID 488979); note: 0% is about no effect
Transient receptor potential cation channel subfamily V member 1 (Homo sapiens), sequence (Q8NER1 whole entry, looked up): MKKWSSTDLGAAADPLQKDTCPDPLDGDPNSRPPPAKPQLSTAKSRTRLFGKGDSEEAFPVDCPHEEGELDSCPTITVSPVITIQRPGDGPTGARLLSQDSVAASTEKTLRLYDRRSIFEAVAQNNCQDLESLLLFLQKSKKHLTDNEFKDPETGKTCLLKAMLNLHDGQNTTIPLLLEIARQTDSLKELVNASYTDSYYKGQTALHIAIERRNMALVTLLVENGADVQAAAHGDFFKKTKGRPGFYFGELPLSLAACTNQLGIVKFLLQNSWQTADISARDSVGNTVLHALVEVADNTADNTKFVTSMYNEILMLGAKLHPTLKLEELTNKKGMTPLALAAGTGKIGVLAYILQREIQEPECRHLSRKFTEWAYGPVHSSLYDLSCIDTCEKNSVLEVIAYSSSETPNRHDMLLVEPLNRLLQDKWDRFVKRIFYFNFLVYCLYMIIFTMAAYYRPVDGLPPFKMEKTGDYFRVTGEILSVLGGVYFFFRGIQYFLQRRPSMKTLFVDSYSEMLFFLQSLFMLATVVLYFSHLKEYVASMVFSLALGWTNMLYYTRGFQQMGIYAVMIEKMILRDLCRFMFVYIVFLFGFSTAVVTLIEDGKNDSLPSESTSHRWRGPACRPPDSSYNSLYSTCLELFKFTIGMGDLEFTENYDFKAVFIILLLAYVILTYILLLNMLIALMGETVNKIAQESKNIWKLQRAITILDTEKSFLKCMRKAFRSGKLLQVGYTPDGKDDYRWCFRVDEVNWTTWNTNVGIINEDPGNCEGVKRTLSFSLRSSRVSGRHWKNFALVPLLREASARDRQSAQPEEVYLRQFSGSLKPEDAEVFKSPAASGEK
Procedure, shortened: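 TRPV1 cells loaded with Fluo-8 calcium dye; compound added and Ca2+ signal (ex 480/em 520 nm) followed 3 min, then capsaicin at EC20 added and read 2 more min to detect enhancement.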

[14] = biological target: Thyrotropin receptor (Homo sapiens) (UniProt P16473); experiment: qHTS Assay for Antagonists of the Thyroid Stimulating Hormone Receptor (AID 488980); note: 0% is about no effect
Thyrotropin receptor (Homo sapiens), sequence (P16473 whole entry, looked up): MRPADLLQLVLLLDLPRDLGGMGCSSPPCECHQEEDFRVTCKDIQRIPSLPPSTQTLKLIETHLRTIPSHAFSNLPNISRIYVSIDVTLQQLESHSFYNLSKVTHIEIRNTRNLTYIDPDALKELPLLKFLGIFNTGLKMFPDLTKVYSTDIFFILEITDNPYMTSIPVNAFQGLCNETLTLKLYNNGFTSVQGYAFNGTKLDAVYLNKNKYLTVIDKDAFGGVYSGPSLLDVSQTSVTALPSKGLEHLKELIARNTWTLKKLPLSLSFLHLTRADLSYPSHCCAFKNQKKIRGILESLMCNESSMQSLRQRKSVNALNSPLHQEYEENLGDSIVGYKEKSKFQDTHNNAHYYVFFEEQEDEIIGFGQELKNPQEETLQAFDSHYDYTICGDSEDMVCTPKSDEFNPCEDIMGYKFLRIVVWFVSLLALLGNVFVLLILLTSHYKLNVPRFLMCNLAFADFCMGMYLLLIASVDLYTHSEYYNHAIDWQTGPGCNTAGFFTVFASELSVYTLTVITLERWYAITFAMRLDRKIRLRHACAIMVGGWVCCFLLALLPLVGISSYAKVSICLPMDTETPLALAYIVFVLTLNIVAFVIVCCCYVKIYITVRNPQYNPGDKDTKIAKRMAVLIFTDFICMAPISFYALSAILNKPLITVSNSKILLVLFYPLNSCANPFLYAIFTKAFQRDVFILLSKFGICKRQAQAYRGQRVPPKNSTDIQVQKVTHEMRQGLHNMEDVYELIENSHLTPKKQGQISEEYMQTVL
Procedure, shortened: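 Inhibition of cAMP raised by EC80 TSH (4 nM final) was read by HTRF, with lysate cAMP competing against cAMP-d2 for cryptate antibody after 30 min at room temperature. The cells were transfected HEK293 held in phosphodiesterase inhibitor RO 20-1724 at 70 uM.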

[15] = biological target: Thyrotropin-releasing hormone receptor (Homo sapiens) (UniProt P34981); experiment: qHTS for Small Molecule Agonists and Allosteric Enhancers of Human TRH Receptor: Validation Screen for Agonists (AID 493127;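 active = calcium activation more than 3 SD above the typical response in the agonist read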; note: 0% is about no effect); conditions: TRH receptor agonist cell assay; at 2 µM; stronger effect = higher value
Procedure, shortened: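 TRHR cells loaded with fluo-8 calcium dye; FDSS kinetic fluorescence (Ex 480/Em 530) read at 1 s/cycle after 23 nL compound addition. Agonist-mode calcium response recorded before the 10 nM TRH (EC20) addition.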

[16] = biological target: Galactokinase (Homo sapiens) (UniProt P51570); experiment: qHTS Validation Assay for Inhibitors of Human Galactokinase (GALK) (AID 493189); note: 0% is about no effect
Galactokinase (Homo sapiens), sequence (P51570 whole entry, looked up): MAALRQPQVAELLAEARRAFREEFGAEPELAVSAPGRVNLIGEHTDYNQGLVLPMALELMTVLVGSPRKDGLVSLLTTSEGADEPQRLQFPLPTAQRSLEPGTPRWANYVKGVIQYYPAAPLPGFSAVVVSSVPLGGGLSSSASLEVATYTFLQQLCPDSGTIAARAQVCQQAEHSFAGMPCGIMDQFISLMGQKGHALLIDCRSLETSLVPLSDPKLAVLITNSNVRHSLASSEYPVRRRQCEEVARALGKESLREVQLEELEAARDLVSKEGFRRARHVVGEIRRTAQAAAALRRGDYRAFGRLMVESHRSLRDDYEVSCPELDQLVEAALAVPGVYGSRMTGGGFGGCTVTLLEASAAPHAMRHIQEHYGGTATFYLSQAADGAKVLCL
Procedure, shortened: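 Inhibition was measured as remaining ATP, detected by luciferase luminescence after a 1 h room-temperature reaction. Final conditions: 5 nM GALK, 100 uM galactose, 35 uM ATP, pH 8.0 HEPES buffer.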

[17] = Validation screen for small molecules that induce DNA re-replication in SW480 colon adenocarcinoma cells (AID 504364); note: 0% is about no effect
Procedure, shortened: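 SW480 cells (250/well) exposed 48 h at 37 C, 5% CO2, then Hoechst-stained 40 min. Nuclear DNA content imaged by fluorescence scanning (405 nm excitation, 500-530 nm emission); re-replication scored as increased nuclei with elevated intensity.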

[18] = biological target: Voltage-gated inwardly rectifying potassium channel KCNH2 (Homo sapiens) (UniProt Q12809); experiment: qHTS Assay for Small Molecule Inhibitors of the Human hERG Channel Activity (AID 588834);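 note: top concentration of the series differs between compounds; % is set by controls: 0 for no effect and ±100 for the full control effect; lower thallium flux fluorescence means stronger hERG block; nearly all actives have a fitted effect of over 50% in size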
Voltage-gated inwardly rectifying potassium channel KCNH2 (Homo sapiens), sequence (Q12809 whole entry, looked up): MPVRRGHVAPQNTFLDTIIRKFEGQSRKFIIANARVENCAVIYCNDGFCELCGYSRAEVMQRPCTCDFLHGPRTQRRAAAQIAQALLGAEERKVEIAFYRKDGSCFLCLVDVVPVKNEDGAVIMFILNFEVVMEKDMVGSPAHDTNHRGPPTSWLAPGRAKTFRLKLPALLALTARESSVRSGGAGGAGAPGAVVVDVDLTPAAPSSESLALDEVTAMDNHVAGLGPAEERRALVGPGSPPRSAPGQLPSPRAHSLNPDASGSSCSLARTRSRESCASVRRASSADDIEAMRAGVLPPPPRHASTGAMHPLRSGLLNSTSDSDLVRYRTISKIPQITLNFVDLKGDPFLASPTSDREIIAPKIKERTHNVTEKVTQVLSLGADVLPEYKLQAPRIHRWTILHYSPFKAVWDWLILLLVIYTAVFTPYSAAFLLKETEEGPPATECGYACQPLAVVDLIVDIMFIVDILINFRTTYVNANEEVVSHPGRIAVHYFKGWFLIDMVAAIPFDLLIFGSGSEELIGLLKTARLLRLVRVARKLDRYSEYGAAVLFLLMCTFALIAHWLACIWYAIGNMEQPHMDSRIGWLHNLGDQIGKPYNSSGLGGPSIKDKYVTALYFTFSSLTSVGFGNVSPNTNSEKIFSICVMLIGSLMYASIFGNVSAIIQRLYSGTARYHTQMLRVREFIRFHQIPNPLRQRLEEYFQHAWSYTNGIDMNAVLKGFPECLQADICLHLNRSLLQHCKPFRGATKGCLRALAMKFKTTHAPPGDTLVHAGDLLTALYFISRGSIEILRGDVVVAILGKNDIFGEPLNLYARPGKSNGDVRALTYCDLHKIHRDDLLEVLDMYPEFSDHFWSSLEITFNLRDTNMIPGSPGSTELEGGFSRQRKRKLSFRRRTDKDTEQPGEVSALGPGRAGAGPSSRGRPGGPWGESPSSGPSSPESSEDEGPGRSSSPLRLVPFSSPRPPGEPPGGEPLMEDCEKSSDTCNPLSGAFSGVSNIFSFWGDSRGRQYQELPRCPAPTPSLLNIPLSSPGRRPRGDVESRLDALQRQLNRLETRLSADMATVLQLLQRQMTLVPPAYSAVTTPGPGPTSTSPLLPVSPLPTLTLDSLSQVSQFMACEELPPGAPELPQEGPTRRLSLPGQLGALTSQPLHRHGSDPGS
Procedure, shortened: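 Kinetic FDSS fluorescence; U2OS + hERG BacMam (~100 virus particles/cell); FluxOR Tl+ flux; ~10 min cpd; AC50 (Hill).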

SMILES: COC(=O)C(Cc1c[nH]c2ccccc12)NC(=O)c1ccccc1Br (centres undefined)
- activity [1]: -2.16%
- activity change, negative = inhibition [2]: 0%
- activity [3]: -4.76%
- activity [4]: -7.16%

SMILES: O=C(c1cc(-c2ccccc2)n[nH]1)N1CCc2c(nc(-c3ccccc3)[nH]c2=O)C1
- activity [1]: 4.33%
- activity change, negative = inhibition [2]: 7.17%
- activity [3]: 3.92%
- activity [4]: 5.63%

SMILES: CCN1CCN(c2nc3c(S(=O)(=O)c4ccc(C)cc4)nnn3c3ccccc23)CC1
- activity [1]: -6.68%
- activity change, negative = inhibition [2]: -2.1%
- activity [3]: -16.7%
- activity [4]: -10.8%

SMILES: CC1(C(=O)NC2CCCCC2)Cn2c(c(-n3cccc3)c3ccccc32)C(=O)N1Cc1ccccn1 (centres undefined)
- activity [1]: 0%
- activity change, negative = inhibition [2]: 0%
- activity [3]: -45.4%
- activity [4]: 2.72%

SMILES: CCOc1c(CN(C)C(=O)Cn2cccc(OC)c2=O)cccc1OC
- activity [1]: 0.499%
- activity change, negative = inhibition [2]: -5.47%
- activity [3]: -3.91%
- activity [4]: 0.0949%

SMILES: O=C(CCc1nnc2n(Cc3ccccc3Cl)c(=O)c3ccccc3n12)N1CCC(N2CCCCC2)CC1
- activity [1]: 0%
- activity change, negative = inhibition [2]: 0.582%
- activity [3]: -1.92%
- activity [4]: 0%

SMILES: COc1ccc(S(=O)(=O)N2CCC(n3c(=O)[nH]c4ccccc43)CC2)cc1
- activity [1]: -23.2%
- activity change, negative = inhibition [2]: -12%
- activity [3]: -15.3%
- activity [4]: -23.9%

SMILES: O=C(O)c1ccc2c(c1)C1C=CCC1C(c1cccc(F)c1)N2 (centres undefined)
- activity [1]: -2.11%
- activity change, negative = inhibition [2]: 2.71%
- activity [3]: 0.825%
- activity [4]: -2.83%

SMILES: COc1ccccc1CNC(=O)C1(C)Cn2c(cc3ccccc32)C(=O)N1Cc1ccc(OC)c(OC)c1 (centres undefined)
- activity [1]: 0%
- activity change, negative = inhibition [2]: 0%
- activity [3]: -60.4%
- activity [4]: -1.32%

SMILES: CCCS(=O)(=O)N1CCCC(Cn2c(C)nc3cccnc32)C1 (centres undefined)
- activity [1]: 1.15%
- activity change, negative = inhibition [2]: 2.96%
- activity [3]: 7.76%
- activity [4]: 4.99%

SMILES: Nc1nc(Cl)nc2c1ncn2[C@@H]1O[C@H](CO)[C@H](O)[C@H]1O
- outcome [5]: inactive
- Potency [6]: inactive
- Potency [7]: 11.2 µM (active)
- Potency [8]: 7.08 µM (active)
- Potency [9]: inactive
- outcome [10]: inactive
- outcome [11]: inactive
- Potency [12]: 5.22 µM (active)
- outcome [13]: inactive
- outcome [14]: inactive
- activation [15]: 1.31% (inactive)
- outcome [16]: inactive
- Potency [17]: inactive
- Potency [18]: inactive

SMILES: COc1ccc(CNc2cc3c(cn2)CN(Cc2ccccc2)CCN3)cc1OC
- activity [1]: 2.46%
- activity change, negative = inhibition [2]: 0.935% [at 85.7 µM]
- activity [3]: -32.8%
- activity [4]: 1.92%

SMILES: CN1CCCC2(C1)CN(C)c1ccc(C(=O)NCC3CCCCC3)cc12 (centres undefined)
- activity [1]: 1.14%
- activity change, negative = inhibition [2]: -0.167% [at 85.7 µM]
- activity [3]: -10.6%
- activity [4]: -0.542%

SMILES: COc1ccc(-c2n[nH]n3c2nc(=O)c2ccc(C(=O)NCc4ccc(OC)c(OC)c4)cc23)cc1
- activity [1]: -3.17%
- activity change, negative = inhibition [2]: 0.217%
- activity [3]: 0.962%
- activity [4]: 0.793%

SMILES: N#Cc1cc(CN2CCCC(C(=O)Nc3cccc(-c4ccc(F)cc4)c3)C2)c[nH]1 (centres undefined)
- activity [1]: -4.34%
- activity change, negative = inhibition [2]: -9.38%
- activity [3]: -14.2%
- activity [4]: -5.67%

SMILES: O=C(CCc1nnc2n(Cc3ccc(F)cc3)c(=O)c3ccccc3n12)N1CCC(N2CCCCC2)CC1
- activity [1]: 3.84%
- activity change, negative = inhibition [2]: 0%
- activity [3]: -4.81%
- activity [4]: 0%
